Where a name gives a salt, the structure may show the parent alone.
Tests used:
Conditions in all cases: incubation time: 27 h, anaerobic, 37 °C;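 for the amine columns active = adjusted P below 0.05 in both replicates with a change the same way and a mean fold change under 0.8 or over 1.25; inactive = the rest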
[1] = test system: Clostridium sporogenes DSM 1664; test: growth (OD595) fold change vs plate DMSO controls (fold change (ratio)); higher = more growth
In short: (§1)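 The 96-well mGAM cultures had been kept anaerobic for 27 h at 37 °C before being shaken and read at 595 nm. Blank subtraction, compound background correction with 20 µM compound solutions in water, and a calibration factor of 5 turned the readings into OD. Growth is given as the fold change versus the median of plate DMSO controls. Fold changes above 1.5 were set to NA, and the values are means of 2 biological replicates.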

[2] = test system: Escherichia coli IAI1; test: as above
In short: as §1

[3] = test system: Klebsiella aerogenes DSM 30053; test: as above
In short: as §1

[4] = test system: Ruminococcus gnavus DSM 108212; test: as above
In short: as §1

[5] = test system: Klebsiella aerogenes DSM 30053; test: fold change of Histamine concentration vs plate DMSO controls (fold change (ratio)); higher = more amine produced, active = hit call of the paper (significant change in both replicates, either direction)
In short: (§2)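 Each value is the fold change relative to DMSO-only wells on the same plate. Four gut bacterial strains were grown anaerobically in mGAM at 37 °C for 27 h in 80 µL wells, starting at OD 0.1 before a 1:1 dilution, with compounds at 20 µM final (sweeteners 50 µM). Whole cultures were extracted with cold acetonitrile/methanol containing 0.1% formic acid, centrifuged, and amines were quantified by LC–triple-quadrupole MS (dynamic MRM) against external calibration curves with within-batch drift correction. Values are means of 2 biological replicates.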

[6] = test system: Clostridium sporogenes DSM 1664; test: fold change of Tryptamine concentration vs plate DMSO controls (fold change (ratio)); higher = more amine produced, active = hit call of the paper (significant change in both replicates, either direction)
In short: as §2

[7] = test system: Ruminococcus gnavus DSM 108212; test: as above
In short: as §2

[8] = test system: Escherichia coli IAI1; test: fold change of Putrescine concentration vs plate DMSO controls (fold change (ratio)); higher = more amine produced, active = hit call of the paper (significant change in both replicates, either direction)
In short: as §2

[9] = test system: Klebsiella aerogenes DSM 30053; test: as above
In short: as §2

[10] = test system: Escherichia coli IAI1; test: fold change of Cadaverine concentration vs plate DMSO controls (fold change (ratio)); higher = more amine produced, active = hit call of the paper (significant change in both replicates, either direction)
In short: as §2

[11] = test system: Klebsiella aerogenes DSM 30053; test: as above
In short: as §2

[12] = test system: Ruminococcus gnavus DSM 108212; test: fold change of 2-Phenylethylamine concentration vs plate DMSO controls (fold change (ratio)); higher = more amine produced, active = hit call of the paper (significant change in both replicates, either direction)
In short: as §2

| Compound | growth [1] | growth [2] | growth [3] | growth [4] | fold change of Histamine concentration [5] | fold change of Tryptamine concentration [6] | fold change of Tryptamine concentration [7] | fold change of Putrescine concentration [8] | fold change of Putrescine concentration [9] | fold change of Cadaverine concentration [10] | fold change of Cadaverine concentration [11] | fold change of 2-Phenylethylamine concentration [12] |
| --- | --- | --- | --- | --- | --- | --- | --- | --- | --- | --- | --- | --- |
| CC1=C(/C=C/C(C)=C/C=C/C(C)=C\C(=O)O)C(C)(C)CCC1 [Isotretinoin] (20 µM) | 0.96 | 0.987 | 1.02 | 1.02 | 0.996 (inactive) | 0.977 (inactive) | 1.04 (inactive) | 1.01 (inactive) | 1.02 (inactive) | 0.97 (inactive) | 0.991 (inactive) | 1.05 (inactive) |
| CC(C)C(=O)Nc1ccc([N+](=O)[O-])c(C(F)(F)F)c1 [Flutamide] (20 µM) | 0.955 | 1 | 0.938 | 1.32 | 1.02 (inactive) | 0.961 (inactive) | 1 (inactive) | 0.977 (inactive) | 1.01 (inactive) | 0.982 (inactive) | 0.981 (inactive) | 1.02 (inactive) |
| CCOc1ccc(NC(=O)CC(C)O)cc1 (centres undefined) [Bucetin] (20 µM) | 0.973 | 0.985 | 0.995 | 1.07 | 0.984 (inactive) | 0.999 (inactive) | 0.95 (inactive) | 0.997 (inactive) | 1.01 (inactive) | 0.977 (inactive) | 0.993 (inactive) | 0.936 (inactive) |
| O=C(NC1CCN(CCCCC2(C(=O)NCC(F)(F)F)c3ccccc3-c3ccccc32)CC1)c1ccccc1-c1ccc(C(F)(F)F)cc1 [Lomitapide] (20 µM) | 1.1 | 1 | 1.06 | 1.07 | 0.938 (inactive) | 1.01 (inactive) | 0.709 (active) | 1.02 (inactive) | 1.01 (inactive) | 1.04 (inactive) | 1.01 (inactive) | 0.847 (inactive) |
| CC(/C=C1\SC(=S)N(CC(=O)O)C1=O)=C\c1ccccc1 [Epalrestat] (20 µM) | 1.15 | 0.964 | 1.05 | 0.896 | 1.05 (inactive) | 1.01 (inactive) | 1.16 (inactive) | 1.14 (inactive) | 0.992 (inactive) | 0.932 (inactive) | 1.12 (inactive) | 1.44 (inactive) |
| CC(=O)OCC(=O)[C@@]12OC(C)(C)O[C@@H]1C[C@H]1[C@@H]3C[C@H](F)C4=CC(=O)C=C[C@]4(C)[C@@]3(F)[C@@H](O)C[C@@]12C [Fluocinonide] (20 µM) | 0.81 | 0.961 | 0.997 | 0.976 | 1 (inactive) | 1.07 (inactive) | 0.936 (inactive) | 0.978 (inactive) | 1 (inactive) | 0.972 (inactive) | 0.988 (inactive) | 0.911 (inactive) |
| Cc1ccc(Cl)c(Nc2ccccc2C(=O)O)c1Cl [Meclofenamic acid sodium salt monohydrate] (20 µM) | 1.01 | 0.972 | 1.16 | 1.12 | 0.916 (inactive) | 0.879 (inactive) | 0.959 (inactive) | 0.999 (inactive) | 0.977 (inactive) | 1.03 (inactive) | 1.03 (inactive) | 0.911 (inactive) |
| CC(C)NC[C@@H](O)COc1cccc2ccccc12 [(R) Propranolol hydrochloride] (20 µM) | 1.08 | 0.856 | 0.86 | 0.617 | 1.01 (inactive) | 1.04 (inactive) | 0.95 (inactive) | 0.979 (inactive) | 0.993 (inactive) | 1.01 (inactive) | 0.987 (inactive) | 0.945 (inactive) |
| CN(Cc1cnc2nc(N)nc(N)c2n1)c1ccc(C(=O)N[C@@H](CCC(=O)O)C(=O)O)cc1 [Amethopterin] (20 µM) | 1.08 | 1.02 | 1.09 | 1.42 | 0.922 (inactive) | 0.975 (inactive) | 0.892 (inactive) | 1 (inactive) | 1 (inactive) | 1 (inactive) | 1.02 (inactive) | 0.832 (inactive) |
| CC(C)(Oc1ccc(C2CC2(Cl)Cl)cc1)C(=O)O (centres undefined) [Ciprofibrate] (20 µM) | 0.861 | 0.88 | 0.891 | 0.992 | 1.01 (inactive) | 1.04 (inactive) | 0.951 (inactive) | 1.01 (inactive) | 1 (inactive) | 1.03 (inactive) | 0.992 (inactive) | 0.949 (inactive) |
| CN(C)CCc1c[nH]c2ccc(Cn3cncn3)cc12 [Rizatriptan benzoate] (20 µM) | 0.987 | 0.971 | 1.02 | 0.996 | 0.934 (inactive) | 1 (inactive) | 1.01 (inactive) | 0.97 (inactive) | 1.01 (inactive) | 1.02 (inactive) | 1.01 (inactive) | 0.989 (inactive) |
| NS(=O)(=O)c1cc2c(cc1Cl)NCNS2(=O)=O [Hydrochlorothiazide] (20 µM) | 0.895 | 1.06 | 0.998 | 1.03 | 1.06 (inactive) | 0.949 (inactive) | 1.11 (inactive) | 1.04 (inactive) | 1 (inactive) | 0.915 (inactive) | 1.11 (inactive) | 1.27 (active) |

— the supplement of paper PMC12494721
